Compound activity deposited in PubChem by several laboratories.
In the library only some 4.3% were active in any assay of this set; here they are far more common.
PfHsp40 yeast: rescue of PfHsp40-mediated yeast toxicity | S. cerevisiae expressing PfHsp40, growth rescue, ATP luminescence | 340,000 tested, 0.68% active | growth rescue, % at 12.5 µM; in the data active = growth rescue above about 28%, passing the limit was not always enough; inconclusive = no clear call, values can overlap the other calls;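 also: yeast W303a lacking pdr1 and pdr3 grown in galactose medium; growth measured after three days at 30 °C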
BoNT A protease: blocks Botulinum neurotoxin A light chain protease | multiplex microsphere protease substrate cleavage, flow cytometry | inhibition, % at 10 µM | 360,000 tested, 0.17% active | AID 588499; also: plate controls were buffer without enzyme for full effect and enzyme alone for no effect
Bead autofluor: flagged as autofluorescent in microsphere protease counterscreen; compound autofluorescence counterscreen, microsphere flow cytometry; active compounds read high; fluorescence intensity (test concentration not listed); 360,000 tested, 3.1% active; in the data active = fluorescence intensity above about 16000; inconclusive = no clear call, values can overlap the other calls
MazEF act: MazEF (E. coli) toxin RNase activation; P0AE70; FAM/BHQ RNA-DNA oligo cleavage fluorescence, 5 h; activation, % at 20 µM; 350,000 tested, 0.32% active; in the data active = activation above about 50%
BoNT F protease: blocks Botulinum neurotoxin F light chain protease. Multiplex microsphere protease cleavage assay, flow cytometry. inhibition, % at 10 µM. 360,000 tested, 0.22% active; in the data active = inhibition above about 35%, passing the limit was not always enough; inconclusive = no clear call, values can overlap the other calls; also: plate controls were buffer without enzyme for full effect and enzyme alone for no effect
Anthrax LF prot: anthrax lethal factor protease inhibition; P15917; multiplex microsphere protease cleavage assay, LF; inhibition, % at 10 µM; 360,000 tested, 0.12% active; also: plate controls were buffer without enzyme for full effect and enzyme alone for no effect
Starred values were filed as active, the others as inactive; ? = inconclusive; · = no result shown. Rule as the data show it, unless noted: active = inhibition above about 30%; inconclusive = no clear call, values can overlap the other calls; inactive = below that.

SMILES	PfHsp40 yeast	BoNT A protease	Bead autofluor	MazEF act	BoNT F protease	Anthrax LF prot
N=c1c2c(-c3ccccc3)c(-c3ccccc3)n(Cc3ccco3)c2ncn1Cc1ccccc1	-1	0	4453	10	8	5
CC(C(=O)Nc1ccccc1C(=O)N1CCCC1)n1nnc2ccccc21 (stereo unspecified)	1	-3	21214*	2	-5	0
O=C(Nc1ccccc1)Nc1ccc(-n2ccc(C(F)(F)F)n2)cc1	-1	0	5519	2	4	4
O=C1c2ccccc2S(=O)(=O)N1CC(O)COc1ccc(Br)cc1 (stereo unspecified)	2	2	16210*	-3	5	-1
O=C(C1COc2ccccc2O1)N1CCN(c2ccccc2O)CC1 (stereo unspecified)	0	·	·	5	·	·
CCc1ccc(NC(=O)CC2NCCNC2=O)cc1 (stereo unspecified)	1	0	11220	8	-3	0
O=C(c1ccc(Cl)cc1Cl)c1ncc(C(F)(F)F)cc1Cl	0	-1	11676	-3	0	-3
CCOC(=O)C1C(=O)NC(SC)=C(C#N)C1c1ccccc1F (stereo unspecified)	0	0	22567*	3	1	-2
CC(OC(=O)C1CC=CCC1C(N)=O)C(Cl)=C(Cl)Cl (stereo unspecified)	0	2	22015*	2	2	0
Cc1cc(N2CCN(c3ccccc3)CC2)n2c(n1)nc1ccccc12	1	?	23762*	7	8	2
Cc1cc(C=C2C(=O)c3ccccc3C2=O)c(C)n1-c1ccc(Cl)cc1	-1	2	20919*	-267	1	5
CCCCCCCN1N=C(C)C(C(=O)c2ccccc2)C1=O (stereo unspecified)	381*	-2	3556	10	-16	0
COc1ccccc1C(=O)NCC(=O)N/N=C(\C)Cc1ccccc1	-1	0	6309	3	-7	0
c1ccc(Nc2cccc(Nc3ccccc3)c2)cc1	69*	-2	3467	-8	-13	-3
CN(C)S(=O)(=O)c1cccc(NC(=O)c2cc(=O)[nH]c(=O)[nH]2)c1	0	1	3775	8	5	4
CN(C)S(=O)(=O)c1ccc2c(c1)nc(CCC(=O)NCC1CCCCC1)n2C	0	0	5528	-1	-7	-4
CC1(C)CC(=O)C(C=NCCN2CCN(CCc3ccccc3)CC2)=C(O)C1	1	-3	20820*	-6	-3	0
CCc1nnc(NC(=O)CSc2nc(C)c3c(c2C#N)CCCC3)s1	1	0	10128	3	-5	-1
CCOC(=O)c1oc2ccccc2c1CSc1nnnn1-c1ccc(OC)cc1	0	?	21747*	9	3	0
Cc1cc(C)c2nc(SCc3ccc([N+](=O)[O-])cc3)nc(C)c2c1	0	?	20592*	0	-2	1
COc1cc(NC(=O)c2ccco2)c(OC)cc1NC(=O)CSc1nnc(-c2cccs2)n1C	0	0	22652*	2	-1	-2
COc1cccc(-c2cc(C(=O)NCCc3ccccc3)no2)c1	0	7	21462*	-5	8	0
CCOC(=O)C1=C(C)N(c2ccccc2)C(=O)/C1=C\c1ccc(O)c(OC)c1	1	0	3511	7	-4	-10
O=C(Nn1c(O)c(C=C2N=c3ccccc3=N2)sc1=S)c1ccccc1	-1	108*	7668	-5	65*	78*
COc1ccccc1N1CCN(c2nc3c(C)cccn3c(=O)c2C=O)CC1	0	?	20185*	2	2	-1
CC12CC3(C)CC(C)(C1)CC(C(=O)NC1=NCCS1)(C2)C3	-1	?	23810*	-8	-18	-3
CCc1nc(Nc2ccc3c(c2)OCCO3)c2oc3ccccc3c2n1	-1	-3	17390*	-17	-8	-4
CCC(C)COC(=O)C(C#N)c1nc2ccccc2nc1N1CCCCC1 (stereo unspecified)	-1	?	21493*	-31	6	15
O=C(/C(N=Nc1cccc(C(F)(F)F)c1)=C(/O)c1cccs1)C(F)(F)F	195*	-1	3548	2	?	-6
